Data reported in the antibiotic and cytotoxicity screens of Wong et al. (2023).
The campaign covered roughly 39,000 compounds. About 3,300 (8.5%) were called active. The full list was thinned out, with actives kept by preference.

system: HepG2; test: cytotoxicity call (relative viability < 0.9); settings: 10 µM

Structure (SMILES)	cytotoxicity call
C[C@H](CO)N1C[C@H](C)[C@H](CN(C)C(=O)CCC(F)(F)F)OCc2ccccc2-c2c(n(C)c3ccccc23)C1=O	inactive
COC1=CC(=O)CC(C)C12Oc1c(Cl)c(OC)cc(OC)c1C2=O (stereo not given)	active
C[C@H](CO)N1C[C@H](C)[C@@H](CN(C)Cc2ccc(Cl)c(Cl)c2)OCCCC[C@H](C)Oc2ccc(NS(=O)(=O)c3cccs3)cc2C1=O	inactive
CNS(=O)(=O)c1cc(OC)ccc1OC	inactive
C[C@H]1CCCCO[C@@H](CN(C)Cc2ccc(C(=O)O)cc2)[C@@H](C)CN([C@@H](C)CO)C(=O)c2cc(NC(=O)Nc3ccc(F)cc3)ccc2O1	inactive
C[C@H](CO)N1C[C@H](C)[C@H](CN(C)CC2CCCCC2)OCCCC[C@H](C)Oc2ccc(NC(=O)NC3CCCCC3)cc2C1=O	inactive
C[C@H]1CCCCO[C@H](CN(C)Cc2ccc(Cl)c(Cl)c2)[C@@H](C)CN([C@@H](C)CO)C(=O)c2cc(NC(=O)Nc3cccc4ccccc34)ccc2O1	inactive
C[C@@H]1CCCCO[C@H](CN(C)Cc2ccc(Cl)c(Cl)c2)[C@@H](C)CN([C@@H](C)CO)C(=O)c2cc(NS(C)(=O)=O)ccc2O1	inactive
CC1(C)CCC2(C(=O)O)CCC3(C)C(=CCC4C5(C)CCC(O)C(C)(CO)C5CCC43C)C2C1 (stereo not given)	inactive
Cc1nc2c(=O)n(C)c(=O)n(C)c2nc1Cl	active
C[C@@H]1CN([C@H](C)CO)C(=O)c2cccc(NC(=O)c3ccc(-c4nccs4)cc3)c2O[C@H]1CN(C)CC1CCCCC1	active
C[C@@H]1CCCCO[C@H](CN(C)C(=O)CCC(F)(F)F)[C@H](C)CN([C@@H](C)CO)C(=O)c2cc(NS(=O)(=O)c3ccccc3)ccc2O1	inactive
C[C@@H]1CN([C@@H](C)CO)C(=O)c2cc(NC(=O)Nc3ccccc3)ccc2O[C@@H](C)CCCCO[C@@H]1CN(C)C(=O)NC1CCCCC1	inactive
COc1ccc(NC(=O)N(C)C[C@H]2OCCCC[C@@H](C)Oc3ccc(NC(=O)c4ccccc4)cc3C(=O)N([C@@H](C)CO)C[C@@H]2C)cc1	inactive
CN(C)S(=O)(=O)N1CCN(CC(=O)Nc2ccc(Br)cc2)CC1	inactive
C[C@H]1CN([C@@H](C)CO)C(=O)c2cc(C#Cc3cccc(F)c3)cnc2O[C@@H]1CN(C)CC1CCOCC1	inactive
CC[C@@H](O[Si](C#C[Si](C(C)C)(C(C)C)C(C)C)(C(C)C)C(C)C)c1cn([C@H](CO)Cc2ccccc2)nn1	inactive
C[C@H](CO)N1C[C@H](C)[C@@H](CN(C)C(=O)c2cnccn2)Oc2ncc(/C=C/c3ccccc3)cc2C1=O	inactive
C[C@H](CO)N1C[C@H](C)[C@H](CN(C)Cc2ccc(C(F)(F)F)cc2)OCCCC[C@H](C)Oc2ccc(NS(=O)(=O)c3cn(C)cn3)cc2C1=O	inactive
C[C@@H]1CN([C@@H](C)CN=[N+]=[N-])C(=O)c2cc(NC(=O)Nc3ccccc3)ccc2O[C@@H](C)CCCCO[C@H]1CN(C)S(=O)(=O)c1ccc(F)cc1	active
